In PubChem BioAssay (Tox21):
Several values for one entry are separate records, joined by “and”; a condition that tells them apart may be missing. Identical values can stand only once. Inconclusive results are not listed. Where a call stands in place of a potency, no number is given. Where a structure was tested more than once in an assay, its records may differ in their call. Activity calls are given as the source filed them. Unless noted, the call rests on the fitted dose curve; in most records, active means well fitted curve in the direction sought with a large enough effect in the repeat runs; inconclusive means weak or mixed curves; inactive means no such curve, though single readings can be large; an effect the other way counts as inactive or inconclusive.

Legend:
[1] = qHTS assay to identify small molecule agonists of the RXR signaling pathway - cell viability counter screen (AID 1159529); further: nearly all actives have a fitted effect of over 50% in size; further: potency means the concentration at half of the fitted maximal effect
How it was run: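 CellTiter-Glo luminescence gave viability in the wells also read for beta-lactamase. Cells (RXR-alpha-UAS-bla HEK 293T, 2% charcoal-stripped FBS medium) had 5 hr plating, then 16 hr compound exposure at 37 C; tetraoctyl ammonium bromide served as positive control.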

[2] = qHTS assay to identify small molecule antagonists of the retinoid acid receptor (RAR) signaling pathway - cell viability counter screen (AID 1159551); further: nearly all actives have a fitted effect of over 35% in size
How it was run: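 Retinol-stimulated (1 uM final) C3RL4 cells, compound 6 h, 37 C; readout CellTiter-Glo luminescence (ATP) after 30 min RT incubation.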

[3] = qHTS assay to identify small molecule antagonists of the retinoic acid receptor (RAR) signaling pathway (AID 1159552; further: nearly all actives have a fitted effect of over 50% in size; further: potency means the concentration at half of the fitted maximal effect)
How it was run: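 Luminescent RARE reporter read-out in C3RL4 cells: 6 hr co-treatment at 37 C of test compounds with retinol at 1 uM final. Cells plated overnight beforehand; luciferase reagent incubated 30 min at room temperature before reading.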

[4] = qHTS assay to identify small molecule agonists of the retinoic acid receptor (RAR) signaling pathway (AID 1159553); further: potency means the concentration at half of the fitted maximal effect
How it was run: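 Reporter readout comes from luciferase under RARE control in C3RL4 cells; compound exposure lasts 6 hr at 37 C in 5% CO2, and luminescence is recorded following a 30 min room-temperature incubation with reagent.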

[5] = qHTS assay to identify small molecule antagonists of the estrogen related receptor (ERR) signaling pathway from Tox21 library - cell viability counter screen (AID 1224834); further: nearly all actives have a fitted effect of over 30% in size; further: potency means the concentration at half of the fitted maximal effect
How it was run: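 After 17.5 h of compound exposure at 37 C, ERR cells are incubated with CellTiter-Fluor for 30 min and fluorescence intensity serves as the viability measure.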

[6] = target: Luciferin 4-monooxygenase (Photinus pyralis) (UniProt P08659); test: qHTS assay to identify small molecule inhibitors of firefly luciferase (AID 1224835); further: nearly all actives have a fitted effect of over 25% in size; further: potency means the concentration at half of the fitted maximal effect
Chain of Luciferin 4-monooxygenase (Photinus pyralis) (P08659 whole entry, looked up): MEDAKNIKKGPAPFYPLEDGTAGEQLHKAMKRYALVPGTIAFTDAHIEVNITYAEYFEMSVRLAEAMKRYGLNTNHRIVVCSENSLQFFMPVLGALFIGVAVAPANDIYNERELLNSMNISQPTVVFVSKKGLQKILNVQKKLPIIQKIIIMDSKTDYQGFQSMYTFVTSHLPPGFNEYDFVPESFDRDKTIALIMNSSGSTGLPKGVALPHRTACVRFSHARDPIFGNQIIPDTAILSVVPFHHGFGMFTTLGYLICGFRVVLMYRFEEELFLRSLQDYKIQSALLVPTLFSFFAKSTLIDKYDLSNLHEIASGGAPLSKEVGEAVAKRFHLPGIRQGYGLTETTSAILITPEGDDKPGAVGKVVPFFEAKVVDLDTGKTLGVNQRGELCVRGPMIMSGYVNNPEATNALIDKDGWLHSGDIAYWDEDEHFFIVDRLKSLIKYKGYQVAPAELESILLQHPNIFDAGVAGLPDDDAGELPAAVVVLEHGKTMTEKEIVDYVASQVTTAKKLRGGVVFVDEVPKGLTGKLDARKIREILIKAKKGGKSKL
How it was run: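 Inhibition of purified Photinus luciferase is measured by luminescence. Substrate levels (D-luciferin, ATP) sit at their KM values. Each compound is tested in a concentration series.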

[7] = qHTS assay to identify small molecule agonists of the constitutive androstane receptor (CAR) signaling pathway - cell viability counter screen (AID 1224836); further: nearly all actives have a fitted effect of over 45% in size; further: potency means the concentration at half of the fitted maximal effect
How it was run: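 Cell viability multiplexed with the CAR agonist screen: CellTiter-Fluor fluorescence after 23 hr at 37 C. HepG2-CYP2B6-hCAR cells got compounds at 15 concentrations with PK11195 at 0.75 uM final.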

[8] = target: Retinoic acid receptor RXR-alpha (Homo sapiens) (UniProt P19793); test: qHTS assay to identify small molecule agonists of the RXR signaling pathway (AID 1159527; calls by dose curve; further: nearly all actives have a fitted effect of over 35% in size; further: potency means the concentration at half of the fitted maximal effect)
Chain of Retinoic acid receptor RXR-alpha (Homo sapiens) (P19793 whole entry, looked up): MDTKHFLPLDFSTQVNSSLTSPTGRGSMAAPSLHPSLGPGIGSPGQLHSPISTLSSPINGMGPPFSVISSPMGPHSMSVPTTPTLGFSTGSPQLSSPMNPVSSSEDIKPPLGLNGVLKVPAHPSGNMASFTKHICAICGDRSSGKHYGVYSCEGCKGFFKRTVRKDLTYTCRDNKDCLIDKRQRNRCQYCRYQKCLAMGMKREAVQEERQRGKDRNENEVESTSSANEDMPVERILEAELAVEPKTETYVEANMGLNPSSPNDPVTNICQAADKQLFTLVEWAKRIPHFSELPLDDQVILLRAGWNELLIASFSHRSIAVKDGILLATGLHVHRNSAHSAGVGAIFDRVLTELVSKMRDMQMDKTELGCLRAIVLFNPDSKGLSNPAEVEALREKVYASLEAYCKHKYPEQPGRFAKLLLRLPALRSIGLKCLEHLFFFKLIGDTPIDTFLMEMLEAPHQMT
How it was run: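 Agonist-mode beta-lactamase reporter assay: HEK 293T RXR-alpha-UAS-bla cells treated 16 hr at 37 C with compounds, 9-cis retinoic acid as positive control. LiveBLAzer FRET substrate, 405 nm excitation, 460/530 nm emission.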

[9] = qHTS assay to identify small molecule antagonists of the estrogen related receptor (ERR) signaling pathway - cell viability counter screen (AID 1224818); further: series mostly up to about 46 µM
How it was run: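 After a 6 h pre-incubation, ERR cells were dosed by pin tool with compounds, positive/negative controls or DMSO alone. Following 17.5 h at 37 C and 30 min with CellTiter-Fluor, fluorescence was recorded.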

[10] = qHTS assay to identify small molecule antagonists of the estrogen related receptor signaling pathway with the pleiotropic PPARgamma coactivator (PGC) cell viability counter screen (AID 1224822; further: series mostly up to about 46 µM)
How it was run: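 PGC/ERR cells were plated at 2,000 per well and allowed 6 h to settle before compound addition. Following 17.5 h at 37 C, CellTiter-Fluor reagent was added and fluorescence was read 30 min later.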

SMILES	Potency [1]	outcome [2]	Potency [3]	Potency [4]	Potency [5]	Potency [6]	Potency [7]	Potency [8]	outcome [9]	outcome [10]
CC(C)(C)[C@@H](O)[C@@H](Cc1ccc(Cl)cc1)n1cncn1	inactive	inactive	inactive	inactive	inactive	inactive	inactive			
CCCCCCCC(=O)OC	inactive	inactive			inactive	inactive	inactive	inactive		
CCCCC(CC)COC(=O)C(C#N)=C(c1ccccc1)c1ccccc1 (stereo not drawn)	inactive	inactive	30.6 µM (active)	inactive	inactive	inactive	inactive			
O=C(O)c1ccc2c(c1)C(=O)OC2=O	inactive	inactive	inactive	inactive	inactive	inactive	inactive			
c1c[nH]cn1	inactive	inactive	inactive	inactive	inactive	inactive	inactive			
CCCCC(CC)COC(=O)CCCCC(=O)OCC(CC)CCCC (stereo not drawn)	inactive	inactive	inactive	inactive	inactive	inactive	inactive			
CCCCC(CC)CO (stereo not drawn)	inactive	inactive			inactive	inactive	inactive			
O=C(OCCOCCOC(=O)c1ccccc1)c1ccccc1	inactive	inactive	inactive	inactive	inactive	inactive	inactive			
CCCCCCCCCCCCOCCO	inactive	inactive	inactive		inactive	25.2 µM (active) and 30.9 µM (active)	inactive			
C[C@H]1C[C@H]2[C@@H]3CCC4=CC(=O)C=C[C@]4(C)[C@@]3(F)[C@@H](O)C[C@]2(C)[C@@]1(O)C(=O)CO	inactive	inactive			inactive		inactive	inactive		
Cc1cnc(C(=O)NCCc2ccc(S(=O)(=O)NC(=O)NC3CCCCC3)cc2)cn1	inactive	inactive		inactive	inactive	inactive	inactive		inactive	inactive
OCCOCCN1CCN(C2=Nc3ccccc3Sc3ccccc32)CC1	inactive	inactive	inactive	inactive	inactive		inactive			
CSCCC=O	inactive	inactive	inactive	inactive	inactive	inactive	inactive			
CC1=CC(=O)NS(=O)(=O)O1	inactive	inactive			inactive		inactive	inactive		
CCc1ccc(CCOc2ccc(CC3SC(=O)NC3=O)cc2)nc1 (stereo not drawn)	inactive	inactive			inactive	31.7 µM (active) and 24.5 µM (active)	inactive			
O=C(O)c1ccc(C(=O)O)cc1	inactive	inactive			inactive	inactive	inactive	inactive		
CCCCCCCCCCCCc1ccccc1	inactive	inactive	inactive	inactive	inactive	inactive	inactive			

SMILES	Potency [1]	outcome [2]	Potency [3]	Potency [4]	Potency [5]	Potency [6]	Potency [7]	Potency [8]	outcome [9]	outcome [10]
OCCOCCOCCO	inactive	inactive			inactive	inactive	inactive			
CC(c1cc2ccccc2s1)N(O)C(N)=O (stereo not drawn)	inactive	inactive			inactive	inactive	inactive	inactive		
O=[N+]([O-])c1ccc(/C=C/c2ccc([N+](=O)[O-])cc2S(=O)(=O)O)c(S(=O)(=O)O)c1	inactive	inactive			inactive	inactive	inactive	inactive		
COS(C)(=O)=O	inactive	inactive			inactive	inactive	inactive			
O=C(O)c1cc(=O)c2c(OCC(O)COc3cccc4oc(C(=O)O)cc(=O)c34)cccc2o1	inactive	inactive	inactive	inactive	inactive	inactive	inactive			
COc1ccc(Nc2ccccc2)c(C)c1	inactive	inactive			inactive	inactive	inactive	inactive		
CC[C@H](C)C(=O)O[C@H]1C[C@@H](C)C=C2C=C[C@H](C)[C@H](CC[C@@H]3C[C@@H](O)CC(=O)O3)[C@H]21	8.83 µM (active)	inactive			69.6 µM (active) and inactive	inactive	inactive			
CC1CCC2CC1C2(C)C (stereo not drawn)	inactive	inactive			inactive	inactive	inactive	inactive		
C=CCOC(=O)c1ccccc1C(=O)OCC=C	inactive	inactive	inactive	inactive	inactive	inactive	inactive			
C#C[C@]1(O)CC[C@H]2[C@@H]3CCC4=CC(=O)CC[C@@H]4[C@H]3CC[C@@]21C	inactive	inactive	27.3 µM (active) and 11.9 µM (active)	inactive	inactive	inactive	inactive			
Nc1cc([N+](=O)[O-])ccc1O	inactive	inactive			48.6 µM (active) and 30.5 µM (active)	inactive	48.6 µM (active)	inactive and 9.72 µM (active)		
CCN(CC)c1ccc(C(=O)c2ccccc2C(=O)O)c(O)c1	inactive	inactive	inactive	10.9 µM (active) and 34.4 µM (active)	inactive	28.4 µM (active) and 25.2 µM (active)	inactive			
Cc1occc(=O)c1O	inactive	inactive			inactive	inactive	inactive	inactive and 12.9 µM (active)		
CCCCCCCCCCCCCCCO	inactive	inactive	inactive	inactive	inactive	inactive	inactive			
ON=C1CCCCC1	inactive	inactive	inactive	inactive	inactive	inactive	inactive			
CCCSc1ccc2nc(NC(=O)OC)[nH]c2c1	inactive	inactive	inactive	6.11 µM (active) and 21.1 µM (active)	inactive	3.99 µM (active) and 4.36 µM (active)	inactive			
